Each structure is given as a SMILES string. Inconclusive results are not listed. Calls of active or inactive are those of the source. Calls come from the whole dose curve; as a rule, active = well fitted inhibition curve with a large enough effect; inconclusive = small, poorly fitted or top-dose-only effect; inactive = no such curve, though single readings can be large or run the other way.

Experimental findings from PubChem BioAssay AID651791 (National Center for Advancing Translational Sciences (NCATS), 2012) are described below.
Potency is the fitted concentration of half-maximal effect.

The experiment is described as follows: InCell qHTS Assay for Inhibitors of the mTORC1 Signaling Pathway in MEF (Tsc2-/-, p53-/-) Cells: Hit Validation.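 Note: phospho-S6 Ser235/236 signal normalized to propidium iodide cell count per well; nearly all actives have a fitted effect of over 75% in size.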 The settings on record: phospho-rpS6 immunofluorescence, 24 h; activity change, negative = inhibition: at 38.3 µM (top of the series). (Quantitative high-throughput screening tests each substance at several concentrations.)
Turning to `CCCOCc1cc(CN2CCN(c3ccccc3OC)CC2)c(O)c2ncccc12`, the Potency is 11.7 µM (active).

Take `Oc1ccccc1Nc1nc(-c2ccccc2)c2cc(Cl)ccc2n1`: the activity change, negative = inhibition was -100%.

Consider `COc1ccc(Cn2c(C(=O)O)c(CNCc3ccccc3F)c3ccc(OC)cc32)cc1`, for which the activity change, negative = inhibition is -100%.

In the case of `O=C(Nc1cccc(C(F)(F)F)c1)c1cnn(-c2cccc(F)c2)c1C1CCNCC1`, the activity change, negative = inhibition is -100%.

`CC(C)CS(=O)(=O)c1oc(-c2ccc(F)cc2)nc1S(=O)(=O)c1ccccc1`: the Potency was 3.29 µM (active).

In the case of `Cc1ccc(CS(=O)(=O)c2ncc(Cl)c(C(=O)Nc3nnc(C(C)C)s3)n2)cc1`, the Potency was 6.56 µM (active).

`CC(C)CCNC(=O)c1cccc(Nc2nc3ccccc3n3nnnc23)c1`: the Potency is 4.14 µM (active).

With `COc1ccc(S(=O)(=O)N(C(=O)c2ccncc2)c2ccc3oc(C)c(C(C)=O)c3c2)cc1`, the activity change, negative = inhibition was -100%.

As to `COc1ccc(-c2ccc(CCC(=O)O)n2-c2ccccc2O)cc1`, the activity change, negative = inhibition was -7.96%.

Consider `CCOC(=O)c1[nH]c2ccccc2c1NC(=O)c1ccccc1OCC`, for which the activity change, negative = inhibition was -100%.

In the case of `COc1cc(O)ccc1-c1nc2ccc(Br)cn2c1Nc1ccccc1C`, the activity change, negative = inhibition was -100%.

Turning to `COc1ccc(N(Cc2ccccc2)C(=O)c2nc(S(C)(=O)=O)ncc2Cl)cc1`, the Potency is 3.69 µM (active).

Consider `O=C(COc1ccc(F)cc1)Nc1ccc(Cl)c(-c2nc3ccccc3[nH]2)c1`, for which the activity change, negative = inhibition is -100%.

Consider `CCOc1cc(C(=O)Nc2ccc(-c3cn4cccnc4n3)cc2)cc(OCC)c1OCC`, for which the activity change, negative = inhibition is -100%.

Turning to `COc1ccc2c(c1)CCc1c(C(=O)Nc3c(C)nn(Cc4ccc(Cl)cc4)c3C)noc1-2`, the activity change, negative = inhibition was -100%.

With `CCSc1oc(-c2ccc(F)cc2)nc1S(=O)(=O)c1ccc(C)cc1`, the activity change, negative = inhibition is -100%.

In the case of `Cc1ccc2nc(/C(C#N)=C/c3ccc(-c4ccc(F)cc4F)o3)[nH]c2c1`, the activity change, negative = inhibition is -100%.

Take `CC(C)Oc1cccc(C2CC(=O)Nc3cc4c(cc32)OCO4)c1` (configuration not stated): the activity change, negative = inhibition is -9.58%.

As for `Cc1c(C(=O)OC2CCCCC2)[nH]c2c1C(=O)CC(c1ccccc1)C2` (configuration not stated), the activity change, negative = inhibition was -24.8%.

Regarding `COc1ccc(-c2nnc(SCC(=O)NCc3ccccc3)nc2-c2ccc(OC)c(OC)c2)cc1OC`, the activity change, negative = inhibition was -100%.

As to `CC(C)(C)c1ccc(-c2nc(S(=O)(=O)c3ccccc3)c(N3CCOCC3)o2)cc1`, the activity change, negative = inhibition is -100%.

As to `CCCS(=O)(=O)c1c(S(=O)(=O)CCC)c2cc(C(C)(C)C)ccn2c1C(=O)c1ccc(OC)c(OC)c1`, the activity change, negative = inhibition is -100%.

As to `CCn1c(=O)sc2cc(NS(=O)(=O)c3ccc(F)c(C)c3)ccc21`, the activity change, negative = inhibition is -100%.

In the case of `Cc1ccc(NC(=O)c2nc(S(=O)(=O)Cc3cccc(C)c3)ncc2Cl)cc1`, the Potency is 14.7 µM (active).

For the compound `Cc1cc(NC(=O)c2ccco2)cc(-c2nc3cc(Cl)ccc3o2)c1O`, the activity change, negative = inhibition was -4.63%.

On to `CC1C(=O)N2CCCc3cc(S(=O)(=O)Nc4ccc(Br)cc4F)cc1c32` (configuration not stated), for which the Potency was 14.7 µM (active).

For the compound `Cc1nn(CCCC(=O)NCc2cccc(Cl)c2)c(=O)c2c1sc1ccccc12`, the activity change, negative = inhibition was -100%.

Consider `CCOC(=O)N1CCN(Cc2nc3cc(NC(=O)CC)ccc3n2C(C)C)CC1`, for which the activity change, negative = inhibition was -100%.

Regarding `CC(C)S(=O)(=O)c1oc(-c2ccc(F)cc2)nc1S(=O)(=O)c1ccc(F)cc1`, the Potency was 0.927 µM (active).

As for `CC1=C(C(=O)OC2CCCC2)C(c2ccccc2Cl)CC(=O)N1` (configuration not stated), the activity change, negative = inhibition was -100%.

In the case of `Cc1ccccc1S(=O)Cc1ccc(C(=O)N2CCN(c3cccc(C)c3C)CC2)o1` (configuration not stated), the activity change, negative = inhibition is -28.4%.

`CCc1cccc(NC(=O)c2oc3ccc4c(c3c2C)C(=O)CC(C)(C)O4)c1`: the activity change, negative = inhibition was -100%.

Take `Cc1ccc(NC(=O)CSc2nc(-c3ccco3)cc(C(F)(F)F)n2)cc1C`: the activity change, negative = inhibition was -100%.

As to `CC(C)(C)c1ccc(C(=O)Nc2nnc3n2CCS3)cc1`, the activity change, negative = inhibition was -100%.

With `CCN(CC)Cc1c(NC(=O)c2ccc(OC)cc2)sc2c1CCCC2`, the activity change, negative = inhibition was 1.72%.

With `CCOC(=O)c1ccc(N2C(=O)c3n[nH]c(-c4cccs4)c3C2c2cccc(F)c2)cc1` (configuration not stated), the activity change, negative = inhibition was -100%.

For the compound `COc1ccc(NC(=O)CSc2nc3ccccc3n2Cc2cccc(OC)c2)cc1`, the activity change, negative = inhibition is -100%.
